Data on 40 sequences can be found in the supplement of paper PMC10338343.

± gives the standard deviation. Some results are limits rather than exact numbers.

The assay concerns MILI (PIWIL2) piRISC loaded with piRNA #1 (26 nt). As to the kind of experiment: pre-steady-state target cleavage rate (min^-1); guide: piRNA #1 5'p-UGAGGUAGUAGGUUGUAUAGUAUCCA; MIWI and MILI are mouse PIWI proteins and EfPiwi is from a freshwater sponge; tags in brackets are library labels; higher = faster piRNA-guided slicing of the target. The settings on record: auxiliary factor: 500 nM mouse GTSF1. Put shortly: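 A transcribed, DNA-blocked target RNA library (0.1 nM) and 1 nM active affinity-purified piRISC bearing one synthetic guide were incubated in HEPES–potassium acetate buffer at 33 °C for 0–8 or 0–960 min, either with or without 500 nM GTSF1 partner protein. Uncleaved targets were sequenced, normalised to depth and to weakly complementary targets, and pooled over three trials, with k3 capped at 0.0001 min^-1. The pre-steady-state cleavage rate was derived with a burst-and-steady-state fit.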
As to GGAGACCUAUGUAUUGAACCUACUACCUCA, the “pre-steady-state target cleavage rate” value was determined as 0.00285 ± 0.0015.
For GGAGACCAUACUAAACAAGCUACUACCUCA, the “pre-steady-state target cleavage rate” value amounted to 0.236 ± 0.018.
Turning to GGAGACCUAUGAUAUGUACCUACUUGCUCA, the “pre-steady-state target cleavage rate” value was less than 0.0001.
With GGAGACCUAUCUAUUCAACCUACUACCACA the figure was 0.144 ± 0.022.
In the case of GGAGACCUAUCUAUACAACCUACUACCAUCA it was 0.123 ± 0.016; in that of GGAGUGGAUACUUUACAACCUAGUACCUCA, 0.0239 ± 0.0053.
With GGAGACCUAUGAAUACAUCCUACUACCUCA the figure was 0.012 ± 0.0031; with GGAGACCUAUCUAAACAACCUACUACCACA, 0.0926 ± 0.013.
On to GGAGACCUAUGAUAUGUACCUACUAACUCA, for which the “pre-steady-state target cleavage rate” value was less than 0.0001.
In the case of GGAGACCUAACAAUACAACCUACAACCUCA it was 0.0691 ± 0.019; in that of GGAGACCUAUGUAGACAACCUACUACCUCA, 0.0173 ± 0.0042.
With GGAGACCUAACUAUACAACCUACUACCCUCA, the “pre-steady-state target cleavage rate” value came to 0.185 ± 0.034.
Consider GGAGACCUAUGAUAACAACCUACAUACCUCA, for which the “pre-steady-state target cleavage rate” value turned out to be 0.00403 ± 0.002.
In the case of GGAGACCUAUGAAUACAUCCUACAACCUCA it was 0.0119 ± 0.0025; in that of GGAGUGGAUACUAUAAAACCUACUACCUCA, 0.161 ± 0.0081; in that of GGAGACCUUACAUAACAACCUACUACCUCA, 0.013 ± 0.0048.
With GGAGAGGAUACUAUACAAUCUACUACCUCA, the “pre-steady-state target cleavage rate” value came to 0.129 ± 0.0097.
On to GGAGUGGAAACUAAACAACCUACUACCUCA, for which the “pre-steady-state target cleavage rate” value amounted to 0.201 ± 0.02.
For GGAGACCUAUGAUAGCAACCUACUACCUCA, the “pre-steady-state target cleavage rate” value was 0.00366 ± 0.0022.
In the case of GGAGACCUAUCUAUACAACGUACUACCUGA it was 0.00689 ± 0.0021; in that of GGAGACCUAACUAAACAACGUACUACCUCA, 0.00971 ± 0.005; in that of GGAGACCUAUGAUUACAACAUACUACCUCA, 0.00271 ± 0.0024.
For the sequence GGAGACCUAUCUAUACAAUCUACUACCUCA, the “pre-steady-state target cleavage rate” value is 0.093 ± 0.0085.
With GGAGACCUUACUAUACAACCUACUACGCUCA the figure was 0.256 ± 0.019; with GGAGACCUAUGUAUACUAGCUACUACCUCA, 0.0336 ± 0.0059; with GGAGACCUAUCUAUACUACCUACUACGUCA, 0.0241 ± 0.0069.
In the case of GGAGACCUAUGAAUACAACCUGCUACCUCA it was 0.00274 ± 0.0027; in that of GGAGUGGAUAGUAAACAACCUACUACCUCA, 0.0879 ± 0.0084.
GGAGACCUAUCUAUUCAACCUAGUACCUCA: the “pre-steady-state target cleavage rate” value was determined as 0.00955 ± 0.0033.
As to GGAGACCUAACUAUACUACCUACAACCUCA, the “pre-steady-state target cleavage rate” value stood at 0.0957 ± 0.018.
Regarding GGAGACCAUACUAAUCAACCUACUACCUCA, the “pre-steady-state target cleavage rate” value came to 0.17 ± 0.019.
In the case of GGAGACCUUACUAAACAACGUACUACCUCA it was 0.015 ± 0.0024.
As to GGAGUGGAUACUAUUCAACCUACUUCCUCA, the “pre-steady-state target cleavage rate” value was 0.00253 ± 0.002.
Consider GGAGACCUAUGAUAUGUACCUACUACCCCA, for which the “pre-steady-state target cleavage rate” value was less than 0.0001.
Regarding GGAGACCUAUGAAUACAACCUAGCUACCUCA, the “pre-steady-state target cleavage rate” value was found to be 0.00489 ± 0.0025.
Regarding GGAGACGAUACUAUAGAACCUACAACCUCA, the “pre-steady-state target cleavage rate” value stood at 0.0115 ± 0.0039.
With GGAGACCUAUGAUAACAACCUACUAGCCUCA the figure was 0.00672 ± 0.0023.
In the case of GGAGACCUAACUAUUCAACGUACUACCUCA it was 0.0113 ± 0.0053; in that of GGAGACCUAUGUAUACAAGCUACUUCCUCA, 0.101 ± 0.013.
On to GGAGACCUAACUAUAGAACCUACUACGUCA, for which the “pre-steady-state target cleavage rate” value stood at 0.0322 ± 0.01.
